Laboratory results: PubChem BioAssay (NCI)
The panel holds about 83,000 compounds, 20% with a hit somewhere; the sample as a whole holds those more often.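 Results are percent growth after 48 hours of single-concentration exposure. 100 means growth as in untreated cells, lower positive values show inhibition; negative values down to -100 show cell death.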 Unmarked numbers belong to inactive results. Activity calls are given as the source filed them. How the source made its calls: active means growth percent below 10; inactive means the rest.

system: MDA-MB-468 breast; assay: NCI-60 one-dose screen, 48 h (100 = growth as untreated, 0 = no growth, -100 = all killed); settings: 10 µM unless noted

| SMILES | growth |
| --- | --- |
| O=C([O][Sn]([O]C(=O)c1ccccn1)([c]1ccccc1)[c]1ccccc1)c1ccccn1 | -23.8% (active) |
| O=C(N/N=C/c1ccc([N+](=O)[O-])o1)c1[nH]c2ccc(Br)cc2c1-c1ccccc1 | 24.8% |
| S=c1ccnc[nH]1 | 122% |
| CCCn1cnc2c(c1=N)C(c1ccc(OC)cc1)c1sc3c(C)cccc3c1O2 (stereo not given) | 50% |
| Cc1ccccc1NC(=O)Cn1cc(CN2CCN(c3ccnc4cc(Cl)ccc34)CC2)nn1 | 93% |
| COc1cc(C)c(Cc2cnc(N)nc2N)cc1OC | 116% |
| CCOC(=O)Nc1ccc2c(ccn2C(=O)c2cccc(F)c2)c1 | 34.5% |
| CC(C)c1ccc(-n2c(=S)[nH]c3sc4cc(O)ccc4c3c2=O)cc1 | 96.5% |
| O=C1Nc2ccc(Cl)cc2/C1=C/c1cccs1 | -4.25% (active) |
| CC(Oc1ccc(C(=O)O)cc1C(F)(F)F)c1ccc(Oc2ccccc2)cn1 (stereo not given) | 97.3% |
| N#CCCN1CCN(CCC#N)C1=S | 119% |
| O=C1/C(=C/c2ccccc2O)C(=S)SN1Cc1ccco1 | 64.7% |
| CN[C@@H]1C[C@H]2O[C@@](C)([C@@H]1OC)n1c3ccccc3c3c4c(c5c6ccccc6n2c5c31)C(=O)N[C@H]4O | -56.3% (active) |
| O=C(CS)Nc1ccc2ccccc2c1 | 108% |
| Nc1cc(F)ccc1NC(=O)c1ccc(NC(=O)C/C=C/c2cccnc2)cc1 | 40.1% |
| CC(=O)Oc1ccc(C(c2ccc(OC(C)=O)cc2)c2ccccn2)cc1 | 17.3% |
| COc1c(B(O)O)cc(F)cc1-c1nc2ccc3[nH]ncc3c2c2c1CCCC2 | -4.35% (active) |
| C#C[C@]1(O)CC[C@H]2[C@@H]3CC=C4c5nc(Nc6ccc(OC)cc6OC)sc5CC[C@]4(C)[C@H]3CC[C@@]21C | -6.78% (active) |
| c1ccc(-c2nn(-c3ccccc3)[n+](-c3cccc4ccccc34)n2)cc1 | -20.4% (active) |
| C[C@H]1[C@H](C)CC[C@]2(C(=O)OCCCC[P+](c3ccccc3)(c3ccccc3)c3ccccc3)CC[C@]3(C)C(=CC[C@@H]4[C@@]5(C)CC[C@H](OC(=O)C(Cl)Cl)C(C)(C)[C@@H]5CC[C@]43C)[C@H]12 | -70.3% (active) |

| SMILES | growth |
| --- | --- |
| Cc1ccc2cnc(N)c(C#Cc3cc(C(=O)Nc4ccc(CN5CCN(C)CC5)c(C(F)(F)F)c4)cnc3C)c2c1 | 15.5% |
| CC(=O)Oc1ccc(C)cc1C | 112% |
| CN(C)CCN1C(=O)c2cccc3c(/C=C/CN4C(=O)c5cccc6cccc(c56)C4=O)ccc(c23)C1=O | 88.9% |
| CCN1C(=O)N(CC)C2C1NN=c1s/c(=C\c3ccccn3)c(=O)n12 (stereo not given) | -26.9% (active) |
| COc1ccc2[nH]c(C(=O)N3CCN(C(=O)OCc4ccc5c(Cl)cc(Cl)c(O)c5n4)CC3)cc2c1 | -76.5% (active) |
| COc1cc(NCCCN=C(N)NC(N)=NC(C)C)c2ncccc2c1 | -34.2% (active) |
| CC[C@@H](C(=O)[C@@H](C)[C@@H](O)[C@H](C)[C@@H]1O[C@@H]([C@@H](CC)C(=O)O)CC[C@@H]1C)C1O[C@]2(C=CC(=O)[C@]3(CC[C@@](C)([C@H]4CC[C@](O)(CC)[C@H](C)O4)O3)O2)[C@H](C)C[C@@H]1C (stereo not given in full) | 18.9% |
| CC[n+]1c(/C=C/c2ccc(N3CCCC3)cc2)cccc1/C=C/c1ccc(N2CCCC2)cc1 | -85.8% (active) |
| COc1ccc(/C=C2\Oc3cc(OCCN4CCC(Cc5ccccc5)CC4)ccc3C2=O)cc1OC | 31% |
| COc1cc(-c2nc3ccccc3[nH]2)ccc1OCC(=O)N=Nc1c(O)[nH]c2ccc(Cl)cc12 | -78.9% (active) |
| O=C(Nc1ccc(N2CCOCC2)cc1)Nc1ccc2c(ccn2C(=O)c2cccc(F)c2)c1 | 27.5% |
| Cc1ccc(S(=O)(=O)N/N=C2\CCCc3ccccc32)cc1 | 95.7% |
| O=C1c2cccc(NCCN=Cc3cc(O)ccc3O)c2C(=O)c2c(NCCN=Cc3cc(O)ccc3O)cccc21 | -85.8% (active) |
| COc1ccc(/C=C/c2c(C(=O)/C=C/c3cccs3)c(C)nc3ccccc23)cc1 | 66.9% |
| CS(=O)c1nccc(-c2c(-c3ccc(F)c(OCCc4ccccc4)c3)nc3sccn23)n1 (stereo not given) | -39.4% (active) |
| O=C(N/N=C\c1ccc(Cl)cc1)C(=O)N/N=C\c1ccc(Cl)cc1 | 124% |
| O=C(O)CCCN1C(=O)NC2(C1=O)c1ccccc1-c1ccccc12 | 98.2% |
| O=S(=O)(NCCCNc1nccc(-c2c(-c3ccc(O)cc3)nc3sccn23)n1)c1ccc(F)cc1 | -19.2% (active) |
| CC(C)(C)c1ccc(-c2nnc(-c3nc4ccccc4nc3Cl)o2)cc1 | 7.12% (active) |
| CC(=O)Oc1ccccc1C(=O)Nc1ccc(C(=O)/C=C/c2cccs2)cc1 | 109% |
